According to the supplement of paper PMC4954754:
± gives the uncertainty stated by the source.

system: HEK293T-Rex XBP1-RLuc; assay: XBP1-RLuc splicing reporter activation, triplicate, relative to 500 nM thapsigargin (% of thapsigargin); higher = stronger IRE1/XBP1s reporter activation; conditions: 6.8 µM; 18 h; screen: confirmation
Procedure: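 HEK293T-Rex cells stably expressing the ERSE-firefly luciferase (BiP promoter, ATF6-preferring) or XBP1-splicing Renilla luciferase (IRE1/XBP1s) reporter, 1536-well plates, compound at 6.8 µM for 18 hr at 37 °C; luminescence read […] and expressed as % activation = 100*(compound - median DMSO)/(median 500 nM thapsigargin - median DMSO). Primary screen was single-pass; confirmation screen in triplicate (mean ± SD).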

SMILES	XBP1-RLuc splicing reporter activation
O=C(Nc1ccc(Cl)cn1)c1ccc(Cl)cc1Cl	0.717 ± 0.56
O=C(CCCCCCC(=O)Nc1ccccc1)NO	-3.63 ± 0.95
COc1ccc(/C=C2\SC(=O)NC2=Nc2ccc(C)cc2)c(OC)c1	6.33 ± 0.42
O=C(N/N=C\C(Cl)=C\c1ccccc1)c1n[nH]c2c1CCCC2	6.87 ± 1.5
COc1cccc(-c2nc3ccc(N)cc3[nH]2)c1	9.9 ± 1.3
O=C1/C(=C/c2ccc(O)c(O)c2)Oc2cc(O)ccc21	12.6 ± 0.23
O=C(NCCCn1ccnc1)c1cc(-c2cccs2)on1	7.54 ± 0.78
Cc1ccc(O)c(NC(=O)c2cc(C3CC3)on2)c1	13.9 ± 2.1
CCOc1ccc(NC(=O)c2ccc3c(c2)OCO3)c([N+](=O)[O-])c1	-0.432 ± 2.4
O=C(N/N=C/c1cccc(Cl)c1Cl)c1ccccc1O	6.36 ± 0.63
O=C1N/C(=C/c2ccc(O)cc2)C(=O)N1c1ccccc1	49 ± 4.5
O=[N+]([O-])c1ccccc1N/N=C/c1ccc(O)c(O)c1	10.3 ± 1.3
Cc1cc(C)nc(/N=C(\N)Nc2ccc(OCc3ccccc3)cc2)n1	78.3 ± 5.3
CCOC(=O)c1sc(NC(=O)c2cccc3ccccc23)nc1C	2.85 ± 0.37
CCc1ccc(NC(=O)/C=C/c2ccco2)cc1	4.88 ± 0.83
COc1cc(/C=C/c2ccc(O)c(OC)c2)ccc1O	31.8 ± 2.2
N#Cc1c(NC(=O)c2cccc(F)c2)sc2c1CCC2	2 ± 0.56
NC(=O)c1c(NC(=O)c2cccc3ccccc23)sc2c1CCC2	9.06 ± 0.86
